Inconclusive results are not listed. Active and inactive are the calls of the source. The call rests on the fitted dose curve; in most records, active means well fitted inhibition curve with a large enough effect; inconclusive means small, poorly fitted or top-dose-only effect; inactive means flat fitted curve, though single readings scatter.
What follows are molecules tested against Ferritin light chain (Equus caballus) (UniProt P02791) (assay: Confirmation Assay for Identification of Novel General Anesthetics). Conditions: apoferritin 1-aminoanthracene fluorescence displacement.
In short: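 Horse apoferritin (10 uM) pre-loaded with 1-AMA (50% saturated, PBS) exposed to compounds 10 min at room temperature; loss of 1-AMA fluorescence (380/535 nm) scaled between free and bound ligand, curves fitted with Hill equation.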
Further: nearly all actives have a fitted effect of over 40% in size.
Potency means the concentration at half of the fitted maximal effect.

Chain of Ferritin light chain (Equus caballus) (P02791 2-175 limits assumed): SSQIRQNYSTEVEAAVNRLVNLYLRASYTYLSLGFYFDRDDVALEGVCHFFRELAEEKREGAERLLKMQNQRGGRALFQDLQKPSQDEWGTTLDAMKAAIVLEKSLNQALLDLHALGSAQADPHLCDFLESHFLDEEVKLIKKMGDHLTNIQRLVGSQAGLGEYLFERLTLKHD

Potency, active:
O=C1CCCCCCC1Sc1ccccc1[N+](=O)[O-] (stereo not drawn) 7.94 µM
COc1ccc(NC(C)c2ccccc2)cc1 (stereo not drawn) 15.8 µM
C/C(=N\Nc1ccc(F)cc1F)c1cccs1 11.2 µM
Cc1ccc(NC(=O)N2CCCCCC2)cc1 12.6 µM
O=C(CCNc1cccc(Cl)c1)c1ccco1 31.6 µM
Nc1cc(C(F)(F)F)ccc1Nc1ccccc1 25.1 µM
Fc1ccccc1CSc1nncn1NC/C=C/c1ccccc1 31.6 µM
O=c1[nH]cnc2sc3c(c12)CCCCC3 15.8 µM
Cc1ccc(Cl)cc1NC(=O)C1COc2ccccc2O1 (stereo not drawn) 20 µM
O=C(Nc1ccc(Br)cc1)N1CCCCCCC1 6.31 µM
O=C(CNC(=O)c1ccco1)OCC(=O)c1ccc2c(c1)CCCC2 31.6 µM
CC(C)CCOc1ccc(C2N=C(N)Nc3nc4ccccc4n32)cc1 (stereo not drawn) 12.6 µM
O=C(NC1C2CC3CC(C2)CC1C3)c1ccc2c(c1)OCO2 (stereo not drawn) 28.2 µM
Cc1ccccc1CSc1nsc(N)n1 17.8 µM
CSC(=O)NC12CC3CC(CC(C)(C3)C1)C2 5.62 µM
O=C(COC(=O)/C=C/c1ccccc1Cl)NC1CCCCCC1 6.31 µM
Cc1ccccc1Nc1cccc2nonc12 20 µM
COc1ccccc1CC(=O)NC12CC3CC(CC(C3)C1)C2 12.6 µM
Cn1cc(Br)c(C(=O)NC2C3CC4CC(C3)CC2C4)n1 (stereo not drawn) 10 µM
Cc1cccc(S(=O)(=O)NCCc2ccccc2)c1 14.1 µM
CC(=O)c1cccc(NC(=O)CN2C(=O)NC3(CCCCCCC3)C2=O)c1 14.1 µM
Cc1cc(S(=O)(=O)NCCc2ccccc2)c(C)s1 15.8 µM
Nc1nc(SCC(=O)C23CC4CC(CC(C4)C2)C3)n[nH]1 7.08 µM
Cc1ccc(NC(=O)N2CCCCCC2)c(C)c1 15.8 µM
Nc1cc(N)nc(SCC(=O)N2CCc3ccccc32)n1 7.08 µM
NCCOc1ccc(C2CCCCC2)cc1 7.94 µM
O=C1C(Cl)=C(N2CCOCC2)C(=O)N1c1ccccc1Cl 15.8 µM
CCCNC(=O)OCCC12CC3CC(CC(C3)C1)C2 7.08 µM
COc1ccc(Cc2nnc(NC(=O)c3ccccc3F)s2)cc1 25.1 µM
Cc1ccccc1OCC(=O)N1CCCc2ccccc21 17.8 µM
O=c1cc(C23CC4CC(CC(C4)C2)C3)[nH][nH]1 12.6 µM
Cc1ccc(-c2ccc(=O)n(CC(=O)NC(C)c3ccccc3)n2)cc1 (stereo not drawn) 20 µM
O=C(Nc1cccc(Cl)c1)OCc1cnc(Cl)s1 31.6 µM
O=c1c2ccccc2nnn1Cc1ccccc1Cl 15.8 µM
c1cnc(NC2CCCCCC2)nc1 15.8 µM
Cc1ccccc1OCC(=O)N1CCCCCCC1 7.94 µM
C=C(C)C(=O)OC1(C(F)(F)F)Oc2cc(C)ccc2NC1=O (stereo not drawn) 15.8 µM
CC(=O)Nc1ccc(C(=O)OCC(=O)NC2CCCCCCC2)cc1 15.8 µM

Reference: PubChem BioAssay AID489008 (National Center for Advancing Translational Sciences (NCATS), 2010)
